Source: PubChem BioAssay (NCATS)
Inconclusive results are not listed. Calls of active or inactive are those of the source. Unless noted, calls follow the shape of the dose curve; as a rule, active = well fitted curve in the direction sought with a large enough effect; inconclusive = small, poorly fitted or top-dose-only effect, or another doubt; inactive = no such curve, though single readings can be large; an effect the other way counts as inactive or inconclusive.

Legend:
[1] = test system: Zika virus NS2B-NS3 protease (unlinked complex); test: Primary screen GU Rhodamine qHTS for Zika virus inhibitors: Unlinked NS2B-NS3 protease assay (AID 1347159); also: % is scaled to controls: 0 for no effect and ±100 for the full control effect; nearly all actives have a fitted effect of over 60% in size
In short: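 Compounds, tested up to 114 microM, were incubated for 15 minutes with 25 nM unlinked NS2B-NS3 protease at pH 8.0. Cleavage of 1.5 microM Rhodamine110 substrate was then followed by fluorescence for 15 minutes.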

[2] = test system: Zika virus NS2B-NS3 protease (linked construct); test: Primary screen NINDS Rhodamine qHTS for Zika virus inhibitors (AID 1347160); also: nearly all actives have a fitted effect of over 55% in size; as to activity change, negative = inhibition: % is scaled to controls: 0 for no effect and ±100 for the full control effect
In short: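 Percent inhibition, normalized to uninhibited and enzyme-free controls, is fitted to a 4-parameter Hill equation. Fluorescence change comes from a 15-min cleavage of 1.5 microM bis-peptide Rhodamine110 substrate by 25 nM linked NS2B-NS3 at room temperature.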

[3] = target: Calcium and integrin-binding protein 1 (Homo sapiens) (UniProt Q99828); test: Primary qHTS for Identification of Calcium Integrin Binding Protein 1 (CIB1) Competitor (AID 1508620);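 also: GST tagged CIB1 binding a fluorescein labelled alphaIIb integrin peptide tracer; top concentration of the series differs between compounds; % is scaled to controls: 0 for no effect and ±100 for the full control effect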
In short: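 CIB1-GST (1 uM final) and compound incubated 15 min at room temperature before adding FITC-alphaIIb peptide tracer (100 nM final). Competition for binding read by fluorescence polarization (ex 480, em 540) after another 15 min at room temperature.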

[4] = Primary qHTS for inhibitors of nuclear receptor binding SET domain protein 2 (NSD2) in an isogenic RCH-ACV NSD2 p.E1099K mutant (9B) (AID 1645876); also: nearly all actives have a fitted effect of over 70% in size; also: potency is read from the fitted curve at half-maximal effect
[5] = Primary qHTS for inhibitors of nuclear receptor binding SET domain protein 2 (NSD2) in an RCH-ACV wild type WT cells (2C) (AID 1645877); also: nearly all actives have a fitted effect of over 70% in size; also: potency is read from the fitted curve at half-maximal effect
[6] = target: Phospholipid hydroperoxide glutathione peroxidase GPX4 (Homo sapiens) (UniProt P36969); test: Primary qHTS Assay for Inhibitors of Recombinant Selenoprotein Glutathione Peroxidase 4 (GPX4) (AID 1845192); conditions: outcome: dose series up to 50 µM unless noted; also: nearly all actives have a fitted effect of over 65% in size; as to activity change, negative = inhibition: % is scaled to controls: 0 for no effect and ±100 for the full control effect
In short: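 NADPH consumption, followed by fluorescence at 340/450 nm between 0 and 15 min, reports GPX4 activity via coupled glutathione reductase (100 nM). Enzyme 200 nM was pre-exposed to compound 30 min; 0.5 mM cumene hydroperoxide and 1 mM GSH served as substrates.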

[7] = target: Luciferin 4-monooxygenase (Photinus pyralis) (UniProt P08659); test: Primary firefly luciferase (FLuc) qHTS assay for identification of artifact compounds. (AID 1845220); also: nearly all actives have a fitted effect of over 60% in size;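 as to activity change, negative = inhibition: plate controls were DMSO vehicle for no effect and no enzyme for full effect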
In short: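 Cell-free, 1536-well qHTS. Buffer pH 7.6 with 0.01% Tween-20 and 0.05% BSA; 10 uM D-luciferin, 10 uM ATP; 10 nM P. pyralis luciferase; luminescence after 5 min.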

[8] = test system: Nanoluciferase (engineered Oplophorus gracilirostris luciferase); test: Primary Nanoluciferase (NLuc) qHTS assay for identification of artifact compounds. (AID 1845222); also: potency is read from the fitted curve at half-maximal effect;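 as to activity, negative = inhibition: 0% = DMSO and -100% = no enzyme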
In short: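 Compounds are pinned into diluted (1:55) conditioned medium of NLuc-expressing S16 cells and held 15 min at room temperature protected from light. Nano-Glo substrate follows, and luminescence is read 5 min later.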

C33A = test: Primary qHTS to identify gynecologic anti-cancer compounds using libraries of approved drugs and bioactive compounds (AID 1345084); conditions: Gynecologic cancer cell panel viability, ATPlite luminescence, 48 h; series mostly up to 57.5 µM; also: nearly all actives have a fitted effect of over 55% in size; also: potency is read from the fitted curve at half-maximal effect; as to activity change, negative = cytotoxicity: % is scaled to controls: 0 for no effect and ±100 for the full control effect
In short: (§1)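 ATP-based viability (ATPlite), 1,000 cells/well, 16 h pre-incubation, 48 h compound at 37 C, 5% CO2, 15 min RT before read.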

CASKI = test: as above; conditions: Gynecologic cancer cell panel viability, ATPlite luminescence, 48 h; series mostly up to 57.5 µM
In short: as §1

Es-2 = test: as above; conditions: Gynecologic cancer cell panel viability, ATPlite luminescence, 48 h; series mostly up to 57.5 µM
In short: as §1

HeLa = test: as above; conditions: Gynecologic cancer cell panel viability, ATPlite luminescence, 48 h; series mostly up to 57.5 µM
In short: as §1

Hek293T = test: as above; conditions: Gynecologic cancer cell panel viability, ATPlite luminescence, 48 h, control line for the selectivity index; series mostly up to 57.5 µM
In short: as §1

JEG-3 = test: as above; conditions: Gynecologic cancer cell panel viability, ATPlite luminescence, 48 h; series mostly up to 57.5 µM
In short: as §1

OV90 = test: as above; conditions: Gynecologic cancer cell panel viability, ATPlite luminescence, 48 h; series mostly up to 57.5 µM
In short: as §1

Tov-21-G = test: as above; conditions: Gynecologic cancer cell panel viability, ATPlite luminescence, 48 h; series mostly up to 57.5 µM
In short: as §1

Tov112D = test: as above; conditions: Gynecologic cancer cell panel viability, ATPlite luminescence, 48 h; series mostly up to 57.5 µM
In short: as §1

HaCat = test: Cytotoxic Profiling of Annotated Libraries Using Quantitative High-Throughput Screening (AID 1296008); conditions: Five cell lines viability, CellTiter-Glo ATP luminescence, 48-72 h; max response: stronger effect = lower value; also: % is scaled to controls: 0 for no effect and ±100 for the full control effect; nearly all actives have a fitted effect of over 60% in size
In short: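 Cytotoxicity was measured as CellTiter-Glo ATP luminescence, read after 10 min at room temperature. Compound treatment of the cells lasted 48 or 72 hr at 37 degrees Celsius in a qHTS format.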

[9] = target: Glutathione peroxidase 1 (Homo sapiens) (UniProt P07203); test: Primary qHTS Assay for Inhibitors of Recombinant Selenoprotein Glutathione Peroxidase 1 (GPX1) (AID 1845191); also: nearly all actives have a fitted effect of over 65% in size
In short: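 10 nM GPX1 + cpd, 30 min RT; start w/ 1 mM GSH, 0.5 mM cumene hydroperoxide, 0.5 mM NADPH, 100 nM GR, 0.01% BSA; buffer 50 mM Tris-HCl pH 7.5, 2 mM EDTA, 150 mM NaCl; Fl 340/450, 0 & 15 min.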

[10] = qHTS drug screen for cell cycle checkpoint inhibitors in PARPi-resistant BRCA-mutant ovarian cancer cell lines. (AID 1963452; calls by dose curve); conditions: PEO1/OlaR viability, CellTiter-Glo luminescence, 96 h, stronger effect = lower value
In short: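 PEO1, PEO4 and PEO1/OlaR ovarian cancer cells, 600 per well, exposed 96 h at 37C to a dilution series. Viability read by CellTiter-Glo luminescence, normalized to DMSO and empty wells; activity summarized as Z-AUC.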

[11] = measured here: PEO1 parental Z-AUC

Glutathione peroxidase 1 (Homo sapiens), sequence (P07203 whole entry, looked up): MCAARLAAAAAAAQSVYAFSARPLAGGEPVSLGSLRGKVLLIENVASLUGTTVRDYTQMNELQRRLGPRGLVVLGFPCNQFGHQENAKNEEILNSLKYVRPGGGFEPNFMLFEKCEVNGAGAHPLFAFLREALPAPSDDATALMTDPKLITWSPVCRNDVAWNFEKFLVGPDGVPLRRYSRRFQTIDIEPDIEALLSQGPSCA
Phospholipid hydroperoxide glutathione peroxidase GPX4 (Homo sapiens), sequence (P36969 whole entry, looked up): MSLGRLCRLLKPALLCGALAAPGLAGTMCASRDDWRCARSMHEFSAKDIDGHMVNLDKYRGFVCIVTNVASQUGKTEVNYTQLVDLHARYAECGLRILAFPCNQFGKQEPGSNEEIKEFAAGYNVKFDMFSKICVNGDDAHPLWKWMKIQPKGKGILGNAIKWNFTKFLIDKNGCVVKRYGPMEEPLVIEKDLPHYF
Calcium and integrin-binding protein 1 (Homo sapiens), sequence (Q99828 whole entry, looked up): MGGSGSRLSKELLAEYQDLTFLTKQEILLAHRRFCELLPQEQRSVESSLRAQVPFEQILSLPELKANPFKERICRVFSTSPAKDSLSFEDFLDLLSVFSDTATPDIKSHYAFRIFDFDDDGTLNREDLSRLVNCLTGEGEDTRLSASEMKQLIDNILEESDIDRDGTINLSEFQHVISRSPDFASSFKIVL

COc1ccc(NS(=O)(=O)c2sc3ccc(Cl)cc3c2C)cc1N1CCNCC1
active: Potency [4] 20.5 µM | Potency [5] 12.9 µM
inactive: Potency [1] | Potency [2] | outcome [3] | Potency [6] | Potency [7] | Potency [8] | Potency (C33A) | Potency (CASKI) | Potency (Es-2) | Potency (HeLa) | Potency (Hek293T) | Potency (JEG-3) | Potency (OV90) | Potency (Tov-21-G) | Potency (Tov112D)

CC(=O)C1=C(O)C2c3c[nH]c4cccc(c34)CC2C(C)(C)N(C)C1=O (configuration not stated)
inactive: Potency [1] | Potency [2] | outcome [3] | Potency [6] | Potency [7] | max response (HaCat) -23.8% | Potency (HeLa) | Potency (Hek293T) | Potency (JEG-3) | Potency (OV90) | Potency (Tov-21-G) | Potency (Tov112D)
active: Potency [4] 18.3 µM | Potency [5] 14.5 µM

CC(CCC1(O)OC2CC3C4CC=C5CC(O[C@@H]6O[C@H](CO)[C@@H](O[C@@H]7O[C@H](CO)[C@@H](O)[C@H](O)[C@H]7O)[C@H](O)[C@H]6O[C@@H]6O[C@@H](C)[C@H](O)[C@@H](O)[C@H]6O)CCC5(C)C4CCC3(C)C2C1C)CO[C@@H]1O[C@H](CO)[C@@H](O)[C@H](O)[C@H]1O (some centres not stated)
inactive: Potency [1] | Potency [2] | outcome [3] | Potency [9] | Potency [6] | activity change, negative = inhibition [7] 1.02% [at 11.6 µM] | activity, negative = inhibition [8] 4.58% [at 11.6 µM] | activity change, negative = cytotoxicity (C33A) 1.45% [at 11.6 µM] | activity change, negative = cytotoxicity (CASKI) 1.26% [at 11.6 µM] | activity change, negative = cytotoxicity (Es-2) 5.5% [at 11.6 µM] | activity change, negative = cytotoxicity (HeLa) -13.3% [at 11.6 µM] | activity change, negative = cytotoxicity (Hek293T) 1.54% [at 11.6 µM] | activity change, negative = cytotoxicity (JEG-3) -6.68% [at 11.6 µM] | activity change, negative = cytotoxicity (OV90) -1.03% [at 11.6 µM] | activity change, negative = cytotoxicity (Tov-21-G) -1.21% [at 11.6 µM] | activity change, negative = cytotoxicity (Tov112D) 7.99% [at 11.6 µM]

CC1CCCC(SCC(O)C(=O)O)CC(=O)c2c(O)cc(O)cc2CC(=O)O1 (configuration not stated)
active: Potency [4] 6.32 µM | Potency [5] 3.55 µM
inactive: Potency [2] | outcome [3] | Potency [9] | Potency [6] | Potency [7] | Potency [8] | max response (HaCat) -1.3% | Potency (HeLa) | Potency (JEG-3) | Potency (OV90) | Potency (Tov-21-G)

CNCc1ccc(C)c(NC(=O)c2ccc(Nc3nc(-c4ccccc4)c4ccccc4n3)cc2)c1
-0.199: Z-AUC [10, 11]
active: Potency [4] 7.42 µM | Potency [5] 7.42 µM
-0.532: Z-AUC ([10]; measured here: PEO4 Z-AUC)
inactive: Potency [1] | Potency [2] | outcome [3] | Potency [9] | Potency [6] | Potency [7] | Potency [8] | Z-AUC [10] -0.484 | Potency (C33A) | Potency (CASKI) | Potency (Es-2) | Potency (HeLa) | Potency (Hek293T) | Potency (JEG-3) | Potency (OV90) | Potency (Tov-21-G) | Potency (Tov112D)

Cc1cc2nc(NCCCO)n(CC(=O)c3cc(C(C)(C)C)c(O)c(C(C)(C)C)c3)c2cc1C
active: Potency [4] 8.17 µM
inactive: Potency [1] | Potency [2] | outcome [3] | Potency [9] | Potency [6] | Potency [7] | Potency [8] | max response (HaCat) -19.8% | Potency (CASKI) | Potency (Es-2) | Potency (HeLa) | Potency (Hek293T) | Potency (JEG-3) | Potency (OV90) | Potency (Tov-21-G) | Potency (Tov112D)

CCS(=O)(=O)N(Cc1cccnc1)c1cccc(-c2ccc(C#N)cc2)c1
inactive: Potency [1] | Potency [2] | outcome [3] | Potency [9] | Potency [6] | Potency [7] | Potency [8] | Potency (C33A) | Potency (CASKI) | Potency (Es-2) | Potency (HeLa) | Potency (Hek293T) | Potency (JEG-3) | Potency (Tov112D)
active: Potency [4] 16.3 µM | Potency [5] 20.5 µM

Cc1nc(C)c2c(n1)N(Cc1ccc(-c3ccccc3-c3nn[nH]n3)cc1)C(=O)CC2
active: Potency [8] 21.3 µM
inactive: Potency [1] | Potency [2] | outcome [3] | Potency [4] | Potency [5] | Potency [9] | Potency [6] | Potency [7] | Potency (C33A) | Potency (CASKI) | Potency (Es-2) | Potency (HeLa) | Potency (Hek293T) | Potency (JEG-3) | Potency (OV90) | Potency (Tov-21-G) | Potency (Tov112D)

CC1OC2O[C@H]3[C@@H](OCC(O)[C@H]3O)OC(=O)C34CCC(C)(C)CC3C3=CCC5C6(C)CC(O)C(OC7OC(CO)C(O)C(O)C7O[C@@H]7OC[C@H](OC(=O)CC(C)(O)CC(=O)OC1C(OC1OCC(O)C(O)C1O)C2O)[C@@H](O)[C@H]7O)C(C)(CO)C6CCC5(C)C3(C)CC4 (some centres not stated)
active: Potency [4] 8.93 µM | Potency [5] 4.47 µM
inactive: Potency [2] | outcome [3] | Potency [6] | Potency [7] | Potency [8] | Potency (CASKI) | Potency (HeLa) | Potency (Hek293T)

Cc1nc2ccc(C(=O)N3CCC4(CC3)CC(=O)c3c(cnn3C(C)C)C4)cc2[nH]1
inactive: outcome [3] | Potency [9] | Potency [6] | Z-AUC [10] -0.421 | max response (HaCat) -28.8%
-0.389: Z-AUC [10, 11]
-0.0398: Z-AUC ([10]; measured here: PEO4 Z-AUC)

CNCCN(C)Cc1cn[nH]c1-c1ccc(OC2CC(OCCC3CCOCC3)C2)cc1 (configuration not stated)
-1: Z-AUC [10, 11]
inactive: outcome [3] | Potency [9] | Potency [6] | Z-AUC [10] -0.683
-0.979: Z-AUC ([10]; measured here: PEO4 Z-AUC)

CC(=O)N1CCN([C@H]2CCN(C(=O)N(C)[C@H](C)c3cc(C(F)(F)F)cc(C(F)(F)F)c3)[C@@H](c3ccc(F)cc3C)C2)CC1
inactive: Potency [1] | Potency [2] | outcome [3] | Potency [9] | Potency [6] | Potency [8] | Potency (C33A) | Potency (CASKI) | Potency (Es-2) | Potency (HeLa) | Potency (Hek293T) | Potency (JEG-3) | Potency (OV90) | Potency (Tov-21-G) | Potency (Tov112D)

C=C1[C@@H](C2=CC(=O)OC2)CC[C@@]2(O)[C@@H]1CC1[C@H]2CC[C@@H]2C[C@@H](O[C@H]3O[C@@H](C)[C@@H](O[C@@H]4O[C@H](CO[C@@H]5O[C@H](CO)[C@@H](O)[C@H](O)[C@H]5O)[C@@H](O)[C@H](O)[C@H]4O)[C@H](OC)[C@H]3O)CC[C@]12C (some centres not stated)
active: Potency [4] 1.94 µM | Potency (C33A) 3.55 µM | Potency (Tov-21-G) 3.16 µM | Potency (Tov112D) 2.24 µM
inactive: Potency [1] | Potency [2] | outcome [3] | Potency [9] | Potency [6] | activity, negative = inhibition [8] -0.15% [at 11.6 µM] | activity change, negative = cytotoxicity (CASKI) -6.72% [at 11.6 µM] | activity change, negative = cytotoxicity (OV90) -0.0855% [at 11.6 µM]
